Data on 25 compounds can be found in PubChem BioAssay (NCATS).

The source made the active and inactive calls. Calls come from the whole dose curve; as a rule, active = well fitted inhibition curve with a large enough effect; inconclusive = small, poorly fitted or top-dose-only effect; inactive = flat fitted curve, though single readings scatter.

Phosphoglycerate kinase, glycosomal (Trypanosoma brucei brucei), sequence (P07378 whole entry, looked up): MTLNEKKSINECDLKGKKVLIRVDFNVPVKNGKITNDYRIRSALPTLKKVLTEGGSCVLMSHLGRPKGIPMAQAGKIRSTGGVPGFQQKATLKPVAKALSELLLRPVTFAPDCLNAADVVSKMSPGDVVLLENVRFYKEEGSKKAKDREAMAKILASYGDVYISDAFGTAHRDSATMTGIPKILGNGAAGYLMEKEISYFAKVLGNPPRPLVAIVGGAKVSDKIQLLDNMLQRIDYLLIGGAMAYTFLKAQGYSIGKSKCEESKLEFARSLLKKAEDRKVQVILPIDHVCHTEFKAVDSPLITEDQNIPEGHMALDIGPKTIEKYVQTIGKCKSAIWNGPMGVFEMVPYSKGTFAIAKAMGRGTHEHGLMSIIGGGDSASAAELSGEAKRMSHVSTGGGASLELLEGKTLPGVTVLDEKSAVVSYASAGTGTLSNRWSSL

The target in the test is Phosphoglycerate kinase, glycosomal (Trypanosoma brucei brucei) (UniProt P07378). As to the kind of experiment: qHTS Validation Assay to Find Inhibitors of Phosphoglycerate Kinase (AID 504547).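 Note: control wells lack PGK and mark full inhibition.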 To be noted: enzymatic PGK inhibition, coupled luminescence read-out; series mostly up to 57.5 µM; activity, negative = inhibition: at the top concentration. The text has this:
NIH Molecular Libraries Probe Production Network [MLPCN]
NIH Chemical Genomics Center [NCGC]
PI Name: Malcolm Walkinshaw, University of Edinburgh
Several species of the Trypanosomatidae family of parasitic protozoans cause a spectrum of diseases
throughout the tropical and subtropical world. Sleeping sickness, caused by two subspecies of Trypanosoma brucei, is endemic to areas of sub-Saharan Africa, while Chagas disease, a manifestation of Trypanosoma cruzi infection, is prevalent throughout Central and South America. In addition, many species of Leishmania are responsible for a range of cutaneous and visceral diseases, causing ulcers, destructive lesions and kalaazar, a lethal infection of the viscera. Collectively, these organisms infect 30 million people worldwide (~500 million live in endemic areas), and account for ~130,000 deaths annually. Given their debilitating and prevalent nature, trypanosomatid parasites impose a heavy medical, economic and social burden on entire populations, primarily in the developing world. The problem is further exacerbated by the fact that existing treatments have progressed little in the past 50 years, and current drugs show high toxicity and poor efficacy.
Blood-stream stages of T. brucei are entirely dependent on glycolysis as a source of ATP, and the tricarboxylic acid cycle and oxidative phosphorylation are both repressed. Glycolysis in axenically cultured T. cruzi, representing the intracellular pathogenic stage, is also essential for these parasites. […] Previous studies have shown that the glycolytic enzyme, phosphoglycerate kinase (PGK), is a viable target for drugs to kill these parasites.
NCGC Assay Protocol Summary:
Briefly, 3ul of substrate/PGK buffer (columns 1,2,5-48) are dispensed into Greiner white solid bottom 1536-well assay plates; columns 3-4 receive only TEA buffer as 0x PGK controls. Compounds are then transferred via Kalypsys pin tool equipped with 1536-pin array (10nl slotted pins, V&P Scientific, San Diego, CA). Following addition of compound, 1ul of GAPDH (100nM final concentration, all columns) is added to initiate the reaction (this upstream coupling enzyme is necessary for in-well production of PGK substrate, 1,3-bisphosphoglycerate (1,3-BPG), which is unstable and not commercially available). The plates are then incubated at room temperature for 60 minutes. Kinase-Glo Plus reagent is added (2ul) and plates incubated for 10 minutes, before being transferred to a ViewLux high-throughput CCD imager (PerkinElmer) wherein single end-point measurements of luminescence are acquired using a clear filter. All reagents are diluted in an assay buffer consisting of 100mM TEA (pH 7.6), 5mM MgCl2 and 0.01% Tween-20.
In general terms: Quantitative high-throughput screening tests each substance at several concentrations.
Turning to `C[C@]12CC[C@@H]3c4ccc(O)cc4CC[C@H]3[C@@H]1CC[C@@H]2O`, the “activity, negative = inhibition” value was 0.201% (inactive).

With `COC(=O)[C@H]1[C@H]2C[C@H]3c4[nH]c5ccccc5c4CCN3C[C@H]2CC[C@@H]1O`, the “activity, negative = inhibition” value is 3.82% (inactive).

Turning to `O=C1CCC(c2ccc(-n3ccnc3)cc2)=NN1`, the “activity, negative = inhibition” value was 3.26% (inactive).

As for `CN1C2CCC1CC(OC(=O)c1c[nH]c3ccccc13)C2` (stereo not given), the “activity, negative = inhibition” value is 13.1% (inactive).

On to `Nc1cc(Cl)c(NC2=NCCN2)c(Cl)c1`, for which the “activity, negative = inhibition” value is 1.15% (inactive).

On to `CCCC1O[C@@H]2C[C@H]3[C@@H]4CCC5=CC(=O)C=C[C@]5(C)[C@H]4[C@@H](O)C[C@]3(C)[C@]2(C(=O)CO)O1` (stereo not given in full), for which the “activity, negative = inhibition” value was -2.2% (inactive).

`COc1cc(NS(C)(=O)=O)ccc1Nc1c2ccccc2nc2ccccc12`: the “activity, negative = inhibition” value was -1.77% (inactive).

Consider `CCC(NC(C)C)C(O)c1ccc(O)c(O)c1` (stereo not given), for which the “activity, negative = inhibition” value was 0.121% (inactive).

As to `C[C@@H]1C(=O)NC2=Nc3cccc(Cl)c3CN21`, the “activity, negative = inhibition” value was 0.189% (inactive).

As for `CC(=O)O[C@H]1C[C@@H]2CC[C@@H]3[C@H](CC[C@@]4(C)[C@H]3C[C@H]([N+]3(C)CCCCC3)[C@@H]4OC(C)=O)[C@@]2(C)C[C@@H]1[N+]1(C)CCCCC1`, the “activity, negative = inhibition” value is 0.591% (inactive).

Consider `CC(C)COC(=O)OCN1C(=O)CN(CCN2CC(=O)N(COC(=O)OCC(C)C)C(=O)C2)CC1=O`, for which the “activity, negative = inhibition” value was 8.81% (inactive).

For the compound `CCCn1c(=O)[nH]c(=O)c2[nH]cnc21`, the “activity, negative = inhibition” value was 11.6% (inactive).

In the case of `COc1cc2c(cc1O)CC[C@@H]1[C@@H]2CC[C@]2(C)[C@@H](O)CC[C@@H]12`, the “activity, negative = inhibition” value was 0.375% (inactive).

For the compound `CNCCC(Oc1ccccc1C)c1ccccc1` (stereo not given), the “activity, negative = inhibition” value is 0.285% (inactive).

In the case of `N[C@H](CO)C(=O)O`, the “activity, negative = inhibition” value was 12.4% (inactive).

With `CC[C@H](C)C(=O)O[C@H]1CCC=C2C=C[C@H](C)[C@H](CC[C@@H]3C[C@@H](O)CC(=O)O3)[C@H]21`, the “activity, negative = inhibition” value is 2.7% (inactive).

Take `CC1(C)CCC(NC(=O)[C@@H](N)CCC(=O)O)CC1`: the “activity, negative = inhibition” value was 5.49% (inactive).

As to `N[C@@H](Cc1cnc[nH]1)C(=O)O`, the “activity, negative = inhibition” value is -3.04% (inactive).

In the case of `CC(C)C[C@H]1C(=O)N2CCC[C@H]2[C@]2(O)O[C@](NC(=O)[C@@H]3C=C4c5cccc6[nH]c(Br)c(c56)C[C@H]4N(C)C3)(C(C)C)C(=O)N12`, the “activity, negative = inhibition” value was 6.24% (inactive).

`C[N+]1(CCCCC[N+]2(C)CCCC2)CCCC1`: the “activity, negative = inhibition” value was -0.739% (inactive).

On to `CNCCC=C1c2ccccc2CCc2ccccc21`, for which the “activity, negative = inhibition” value was 3.43% (inactive).

`C1CCc2nnnn2CC1`: the “activity, negative = inhibition” value was 4.07% (inactive).

Take `CC(CCc1ccccc1)NCC(O)c1ccc(O)c(C(N)=O)c1` (stereo not given): the “activity, negative = inhibition” value was 10.7% (inactive).

As to `O=C(O)c1cc2cc(Cc3cccnc3)ccc2o1`, the “activity, negative = inhibition” value is 7.83% (inactive).

For the compound `Oc1ccc(O)cc1`, the “activity, negative = inhibition” value is -0.562% (inactive).
